Values joined by “and” are separate entries in the source; they are usually repeats but may differ in a detail not shown here. Equal values may be shown once. Results filed as inconclusive are left out. Unmarked numbers belong to inactive results. Active and inactive are the calls of the source. Calls come from the whole dose curve; as a rule, active = well fitted inhibition curve with a large enough effect; inconclusive = small, poorly fitted or top-dose-only effect; inactive = flat fitted curve, though single readings scatter.
tested on: Zika virus NS2B-NS3 protease; experiment: Primary screen GU AMC qHTS for Zika virus inhibitors (AID 1347154); details: Zika NS2B-NS3 unlinked protease, AMC fluorogenic substrate; series mostly up to 54.1 µM; activity change, negative = inhibition: at the top concentration; note: nearly all actives have a fitted effect of over 70% in size;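 for activity change, negative = inhibition: 0% = no-inhibitor control and -100% = no-enzyme control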
Outline: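 Unlinked Zika NS2B hydrophilic domain/NS3 protease domain noncovalent complex (25 nM final) in 10 mM Tris-HCl pH 8.0, 0.01% Tween 20, with AMC peptide substrate. Fluorescence (ex 340, em 450 nm) change over 15 min, room temperature; percent inhibition fitted to 4-parameter Hill equation.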
Potency is the fitted concentration of half-maximal effect.

Row | Compound | activity change, negative = inhibition | Potency
1 | Oc1ccc([C@@H]2Oc3ccc(O)cc3[C@@H]3CCC[C@@H]32)cc1 | -6.85% | –
2 | C[C@H]1COc2c(N3CCN(C)CC3)c(F)cc3c(=O)c(C(=O)O)cn1c23 | – | 27.1 µM (active) and 10.6 µM (active)
3 | Cc1cnc(NC(=O)Nc2cc(Br)c(C)cc2OC[C@@H]2CNCCO2)cn1 | 11.9% | –
4 | COc1cc(C(C)C)c(Oc2cnc(NC(CO)CO)nc2N)cc1I | 1.4% | –
5 | NC1=N[C@H]2[C@H](CS[C@H]2CCCCC(=O)O)N1 | 6.47% [at 25.8 µM] | –
6 | COC1=C(OC)C(=O)C(CC=C(C)CCC=C(C)CCC=C(C)CCC=C(C)CCC=C(C)CCC=C(C)CCC=C(C)CCC=C(C)CCC=C(C)CCC=C(C)C)=C(C)C1=O | 3.24% | –
7 | COc1ccc(S(=O)(=O)Nc2cc(-c3c(O)ccc4ccccc34)c(O)c3ccccc23)cc1 | – | 24.1 µM (active)
8 | c1cc(N[C@@H]2CCNC2)nc(-c2cnc3ccc(-c4cn[nH]c4)cn23)c1 | – | 19.2 µM (active)
9 | C[C@H](NC(=O)[C@@H](O)c1cc(F)cc(F)c1)C(=O)N[C@@H]1C(=O)N(C)c2ccccc2-c2ccccc21 | 0.499% | –
10 | N=c1ccn2c(n1)O[C@H]1[C@@H](O)[C@@H](CO)O[C@H]12 | 6.59% | –
11 | Cc1ccc(-n2[nH]c(C)c(N=Nc3cccc(-c4cccc(C(=O)O)c4)c3O)c2=O)cc1C | – | 19.2 µM (active)
12 | OCc1ccccc1O[C@@H]1O[C@H](CO)[C@H](O)[C@H](O)[C@H]1O | 6.85% | –
13 | Cc1cn([C@@H]2O[C@H](CO)[C@@H](O)[C@H]2F)c(=O)[nH]c1=O | -9.56% | –
14 | CCc1ccc(C(=O)Nc2cc(CN3CCN(C)CC3)cc(C(F)(F)F)c2)cc1C#Cc1cnc2ccnn2c1 | -7.67% | –
15 | C[C@H](NC(=O)Cc1cc(F)cc(F)c1)C(=O)N[C@H](C(=O)OC(C)(C)C)c1ccccc1 | 4.92% | –
16 | O=[N+]([O-])c1cn2c(n1)OC[C@@H](OCc1ccc(OC(F)(F)F)cc1)C2 | 3.73% | –
17 | CCCCCCCCCCCCc1ccc(S(=O)(=O)Nc2nncs2)cc1 | 2.59% | –
18 | CN1CCc2c(c3ccccc3n2Cc2ccc(C(=O)NO)cc2)C1 | -0.741% | –
19 | CCc1cnn2c(NCc3ccc[n+]([O-])c3)cc(N3CCCC[C@@H]3CCO)nc12 | 10.4% | –
20 | Cc1ccccc1C(=O)Nc1ccc(C(=O)N2CCCC(O)c3cc(Cl)ccc32)c(C)c1 (centres undefined) | -8.05% | –
21 | COC(=O)[C@H](CCCN=C(N)N)NS(=O)(=O)c1ccc(C)cc1 | 15.8% | –
22 | O=C(O)C[C@H](O)C[C@H](O)C=Cc1c(C2CC2)nc2ccccc2c1-c1ccc(F)cc1 | 21.5% | –
23 | O=C(C=Cc1ccc(CN(CCO)CCc2c[nH]c3ccccc23)cc1)NO | -14.1% | –
24 | CCCCCCCCc1ccc(CCC(N)(CO)CO)cc1 | 15.2% | –
25 | CN1CCCN(C(=O)c2cccc(-c3ccc(C=C4C(=O)Nc5ccc(Cl)cc54)o3)c2)CC1 | -11.2% | –
26 | Cn1cc(-c2cnn3c(N)c(Br)c([C@H]4CCCNC4)nc23)cn1 | 8.3% | –
27 | CN(C)CC[C@H](c1ccc(Cl)cc1)c1ccccn1 | -10.9% | –
28 | CC(=O)OC[C@@H]1O[C@@H](n2ccc(=O)[nH]c2=O)[C@H](OC(C)=O)[C@H]1OC(C)=O | -2.76% | –
29 | OCCN1C[C@H](O)[C@@H](O)[C@H](O)[C@@H]1CO | 30.2% | –

Reference: PubChem BioAssay (NCATS)
